Results reported in PubChem BioAssay AID624116 (National Center for Advancing Translational Sciences (NCATS), 2012).
Records with an inconclusive call do not appear. Entries that show only a call come without a potency. Calls of active or inactive are those of the source. The call rests on the fitted dose curve; in most records, active means well fitted activation curve with a large enough effect; inconclusive means small, poorly fitted or top-dose-only effect; inactive means no such curve, though single readings can be large or run the other way.

Assay: qHTS Assay for Rab9 Promoter Activators: Hit Validation Using Renilla Luciferase Read-Out for Rab9
Summary of the method: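 Luciferase reporter read-out: promoter activation measured by luminescence after 10 min with detection reagent at room temperature. Cells were Huh7 with a stable promoter-luciferase construct, treated 24 h at 37 deg C.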
Potency means the concentration at half of the fitted maximal effect.

Row | Compound | Potency
1 | O=C(NC1CCCC1)C(c1ccc(F)cc1)N(C(=O)c1csnn1)c1ccccc1 (configuration not stated) | inactive
2 | Nc1c(N(CCO)C(=O)/C=C/c2ccco2)c(=O)[nH]c(=O)n1Cc1ccccc1 | inactive
3 | COc1ccc([N+](=O)[O-])cc1COc1ccc2c(-c3ccccc3)cc(=O)oc2c1 | 3.28 µM (active)
4 | Brc1ccccc1-c1nnc(CSc2nnc3sc4ccccc4n23)o1 | inactive
5 | CC(=O)Nc1ccc(NC(=O)COc2ncnc3ccccc23)cc1 | inactive
6 | COc1ccccc1N(C(=O)c1snc(C(N)=O)c1N)C(C(=O)NC1CCCCC1)c1cccc(OC)c1OC (configuration not stated) | 26 µM (active)
7 | O=C(O)CSc1nnc(-c2ccncc2)n1CCc1ccccc1 | inactive
8 | Cc1cccc(NC(=O)CSc2nc3ccccc3o2)c1 | inactive
9 | Cc1cccc(N2CCN(C(=S)c3ccccc3)CC2)c1 | inactive
10 | CCN(CC)S(=O)(=O)c1ccc(NCc2ccccn2)nc1 | inactive
11 | COc1ccc(-c2csc(Nc3ncccn3)n2)cc1C | inactive
12 | O=C(CCN1C(=O)c2ccccc2C1=O)Nc1ccc(-c2nc3ccccc3s2)cc1 | inactive
13 | C=CCOC(=O)N1CCN(c2cccc(C(F)(F)F)c2)CC1 | inactive
14 | NC(=O)COC(=O)c1ccc2noc(-c3ccccc3)c2c1 | inactive
15 | Cc1nc(-c2ccc(S(=O)(=O)Oc3ccc(Cl)cc3Cl)s2)cs1 | inactive
16 | CCCCCCC(=O)Nc1ccc(C(=O)N/N=C/c2cccnc2)cc1 | inactive
17 | Cc1ccc(S(=O)(=O)/N=C(/Nc2ccccn2)c2ccc(Cl)cc2)cc1 | 14.6 µM (active)
18 | CC1CC(C)CN(CC(=O)N2CCOCC2)C1 (configuration not stated) | inactive
19 | CCOc1cc(C2C(C#N)=C(N)Oc3n[nH]c(C)c32)ccc1OCCN1CCOCC1 (configuration not stated) | inactive

Row | Compound | Potency
20 | COc1ccc(/C=C\c2onc(C)c2S(=O)(=O)N2CCC(C(=O)NCCC(C)C)CC2)cc1 | inactive
21 | CC(C)(C)C(=O)N/C(N)=N/c1nc2ccccc2o1 | inactive
22 | NCCOc1ccccc1-c1ccccc1 | inactive
23 | O=C(CCCN1C(=O)C(c2ccccc2)Oc2cccnc21)Nc1ccccc1Cl (configuration not stated) | inactive
24 | COCCNC(=O)CN1C(=O)NC(c2ccccc2)(c2ccccc2)C1=O | inactive
25 | CCC(C)(C)NC(=O)C(c1ccc(OC)cc1)N(Cc1cccs1)C(=O)CCC(=O)Nc1cc(C)on1 (configuration not stated) | inactive
26 | Cc1ccc2nc(Nc3ccc(Cl)cc3)c3nncn3c2c1 | inactive
27 | O=C(O)C1=CC[C@@H](c2ccc(Cl)cc2)N(S(=O)(=O)c2ccc(Cl)cc2)[C@H]1c1ccccc1 | 14.6 µM (active)
28 | O=C(CSc1nnc(-c2ccccc2)o1)Nc1ccccc1F | inactive
29 | COc1ccc(-c2nnc(SCC(=O)/C(C#N)=C(\C)N)o2)cc1 | inactive
30 | COC(=O)c1ccccc1NC(=O)c1cc(-c2cccs2)on1 | inactive
31 | CCCOP(=O)(c1ccc(N(C)C)cc1)C(O)c1cccnc1 (configuration not stated) | inactive
32 | CCN(C(=O)COC(=O)c1ccc(C=O)cc1)c1c(N)n(Cc2ccccc2)c(=O)[nH]c1=O | inactive
33 | O=C(CCc1cccc(Cl)c1)NC1CCCN(Cc2ccccc2F)C1 (configuration not stated) | inactive
34 | Cc1cc(C)cc(N(CC(=O)NC2CCCC2)C(=O)CNC(=O)c2ccco2)c1 | inactive
35 | CC1CN(C(=O)c2ccncc2)CC(C)O1 (configuration not stated) | inactive
36 | CCC(=O)NC(=S)Nc1ccc(N2CCOCC2)cc1 | inactive
37 | COc1ccc(/C=C\C(=O)c2c(O)ccc3c(C)cc(=O)oc23)cc1OC | inactive
